Data on 16 sequences can be found in the supplement of paper PMC6555819.

What all share (experiment): PBM binding z-score (relative to random genomic background probes); higher = stronger binding; sequences stand for … in GC…GCGATTGACAGCGTAGAATGAAGG
The test system of experiment [1] is RARb homodimer (NR concentration 270 nM). A digest of the protocol:
(§1)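 Custom Agilent 4×180K protein-binding microarrays carried double-stranded probes. Their 34-nt variable regions held direct-repeat seeds, single-nucleotide variants, half-site ablations and random human genomic background sequences. Arrays were incubated 1 h with ligand-free nuclear receptor dimers in PBS pH 7.4, 2% milk, 0.02% Triton X-100, 1 mM DTT, 0.2 mg/mL BSA and 0.4 mg/ml salmon testes DNA. Antibodies against each partner (one per run) detected binding, and scanned fluorescence was regression-normalized. Binding z-scores use random background probes as reference.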

For experiment [2], the system named is RARg:RXRa (NR concentration 270 nM, RXRa partner concentration 90 nM). The method in brief:
as §1

In experiment [3] the test system is RARg homodimer (NR concentration 270 nM). The method in brief:
as §1

Experiment [4] deals with RXRa DBDmut IVT, anti-RXR (DBD mutation: RXRa K156A/R161A, NR concentration 90 nM). The method in brief:
as §1

Experiment [5] has as its system RXRa homodimer (NR concentration 180 nM). The method in brief: as §1
Experiment [6] relates to THRa:RXRa (NR concentration 90 nM, RXRa partner concentration 90 nM). A digest of the protocol: as §1
For experiment [7], the system named is THRa homodimer (NR concentration 90 nM). A digest of the protocol: as §1
Experiment [8] concerns VDR:RXRa (NR concentration 270 nM, RXRa partner concentration 90 nM). A digest of the protocol:
as §1

The test system of experiment [9] is VDR homodimer (NR concentration 270 nM). The method in brief: as §1

With AATATTAGTTGAGACGAGGGCAACCGATAGGTTG, the PBM binding z-score in experiment [1] worked out at 1.28; in experiment [2], 0.902; in experiment [3], 0.922; in experiment [4], 0.47; in experiment [5], 0.883; in [6], 2.64. In addition, the PBM binding z-score stood at 0.504 in [7], 1.01 in experiment [8] and 1.73 in [9].
Regarding CTCGAAAGGTCGGTTGAGGTGAGTAGACGGATAA, the PBM binding z-score in experiment [1] was 2.44; in [2], 2.67; in experiment [3] it was 2.67; in experiment [4] it was 0.673; in [5], 2.28; in experiment [6] it was 5.01. Besides, the PBM binding z-score in [7] is 1.3; in experiment [8], 1.99; in experiment [9] it was 0.235.
Regarding AGAATGAGGTGACCAAAGATCAGGGAAACGCTTG, the PBM binding z-score in experiment [1] was 0.672; in [2] it was 1.06; in experiment [3] it was 1.01; in experiment [4], -0.266; in experiment [5], 1.51; in experiment [6], 2.53. For the same sequence, the PBM binding z-score in [7] is 0.878; in experiment [8], 0.0943; in experiment [9] it was -0.347.
Take CCTAGCAGGCCAGGGTCACTCACGCATTTCGCTT: the PBM binding z-score stood at 2.64 in [1]; 2.79 in [2]; 2.22 in experiment [3]; 0.414 in experiment [4]; 3.32 in experiment [5]; 2.63 in experiment [6]. For the same sequence, the PBM binding z-score in experiment [7] is 1.32; in [8], 2.3; in experiment [9], 1.73.
GCTACTAGGTCAGGTTGGTCAGCTAACGGGTACG: the PBM binding z-score was determined as 2.98 in experiment [1]; 2.63 in experiment [2]; 3.84 in experiment [3]; 0.551 in experiment [4]; 1.24 in experiment [5]; 1.85 in experiment [6]. Moreover, the PBM binding z-score in experiment [7] stood at 1.16; in [8], 0.914; in [9], 0.983.
With CCTGGTAGGTCAATGGTCAGCTAAAGCAGCTCGC, the PBM binding z-score amounted to 2.92 in experiment [1]; 3.75 in [2]; 4.04 in [3]; 0.676 in experiment [4]; 2.66 in [5]; 1.56 in [6]. Moreover, the PBM binding z-score turned out to be 0.243 in experiment [7], 1.33 in [8] and 0.307 in experiment [9].
CAAACTCGGTCACAGAGGTCAAAGTCCGTGCGTA: the PBM binding z-score was 5.29 in experiment [1]; 6.57 in experiment [2]; 6.96 in experiment [3]; 2.49 in [4]; 6.63 in [5]; 4.04 in [6]. The PBM binding z-score in [7] amounted to 1.73; in experiment [8], 7.57; in experiment [9], 5.74.
On to AGTCAAAGTTCCCTAGGTAACGTAAGATTCAGCT, for which the PBM binding z-score was 0.045 in [1]; 0.0675 in [2]; 0.31 in experiment [3]; 0.164 in [4]; -0.00363 in [5]; 0.427 in [6]. In addition, the PBM binding z-score in experiment [7] is -0.151; in experiment [8], -0.251; in experiment [9] it was -0.324.
Regarding ACTACTAGTTGACTTAGGGCAACCGATACGACGC, the PBM binding z-score was determined as 0.824 in experiment [1]; 0.463 in experiment [2]; 0.625 in experiment [3]; 0.495 in experiment [4]; 0.508 in experiment [5]; 1.32 in [6]. Moreover, the PBM binding z-score in experiment [7] worked out at 0.683; in experiment [8], 0.191; in experiment [9], 0.273.
Consider TCTTGTAGATCAACTGGAGGTTAAGAAAGATCGA, for which the PBM binding z-score in experiment [1] is 0.645; in [2], 1.23; in experiment [3], 0.313; in [4], 0.336; in [5], 0.971; in experiment [6] it was 1.1. Also, the PBM binding z-score is -0.207 in [7], 0.589 in experiment [8] and -0.0194 in experiment [9].
In the case of CAGCCTAGGTCTGGGCCAGTATAGGAGGAACGTT, the PBM binding z-score in experiment [1] was -0.496; in experiment [2], -0.501; in experiment [3], -0.44; in experiment [4], -1; in [5], -0.703; in experiment [6] it was -0.77. The figures for the PBM binding z-score in experiment [7], in experiment [8] and in experiment [9] were -1.16, -0.828 and -0.974, respectively.
As for CGAACGCGGGCATGAGTTGATAGCAAATGCCGAT, the PBM binding z-score in [1] was -0.346; in experiment [2], -0.206; in experiment [3] it was 0.05; in experiment [4], 0.305; in experiment [5], -0.124; in experiment [6], -0.413. Further, the results for the PBM binding z-score in [7], in experiment [8] and in experiment [9] were -0.72, -0.376 and 0.0939, respectively.
Regarding TCGAGTAGGTTTCCAATGGGGCATTCAGCTTTCT, the PBM binding z-score in experiment [1] is -0.0582; in [2] it was -0.76; in experiment [3] it was -0.806; in [4], 0.449; in [5], -0.581; in experiment [6], -0.683. Also, the PBM binding z-score was -0.262 in experiment [7], -0.464 in experiment [8] and -0.443 in [9].
Turning to AGTCAAAGTTCAGGACGAGGTAGCGTAAAGCACG, the PBM binding z-score turned out to be 2.76 in [1]; 4.44 in experiment [2]; 4.55 in experiment [3]; 2.81 in experiment [4]; 2.93 in experiment [5]; 2.9 in experiment [6]. For the same sequence, the values for the PBM binding z-score in experiment [7], in [8] and in experiment [9] were 0.672, 2.43 and 2.05, respectively.
Consider CGTCAAAGTTCAACAAAGGTAACGTAAAGCACGC, for which the PBM binding z-score in experiment [1] turned out to be 4.37; in experiment [2], 5.63; in experiment [3], 6.4; in [4], 4.53; in experiment [5], 4.82; in experiment [6], 4.66. In addition, the PBM binding z-score was determined as 0.367 in [7], 4.46 in experiment [8] and 3.16 in experiment [9].
Take ACTATTAGTTCAGACGAGGGCAACCGATAGGTTG: the PBM binding z-score was 2.05 in experiment [1]; 1.74 in experiment [2]; 1.88 in experiment [3]; 2.26 in [4]; 0.943 in experiment [5]; 4.09 in [6]. Moreover, the PBM binding z-score in experiment [7] is 0.384; in experiment [8], 2.84; in [9], 2.44.
